Laboratory results reported in PubChem BioAssay (NCI).
Compounds without any hit were thinned out: in the full panel of roughly 83,000, 20% have a hit.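 Each cell line was grown in a 96-well plate and treated with one concentration of compound for 48 hours. Values below 10 were considered active.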 The source made the active and inactive calls.

Columns and labels:
Assay in all cases: NCI-60 one-dose screen, 48 h (100 = growth as untreated, 0 = no growth, -100 = all killed)
Conditions in all cases: 10 µM unless noted
[1] = system: T-47D breast
[2] = system: BT-549 breast
[3] = system: MDA-MB-435 melanoma
[4] = system: SW-620 colon
[5] = system: MCF7 breast
[6] = system: HCT-116 colon
[7] = system: KM12 colon
[8] = system: HCC-2998 colon

Measured: growth

CSC1=Nc2c(c(C)c(-c3ccccc3)n2CCCC(=O)O)C2=NC(=O)C[C@H](C)N12
inactive: [1] 113% | [2] 105% | [3] 102% | [4] 102% | [5] 88.8% | [6] 101% | [7] 97.1%

Cc1ccc(/C=C/C(=O)Nc2ncc(Cc3ccc(F)cc3)s2)o1
active: [3] -25.9%
inactive: [1] 58.5% | [2] 68.9% | [4] 24.6% | [5] 14% | [6] 33.5% | [7] 21%

COc1ccc(/C=C/C(=O)c2cc(OC)c(OC)c(OC)c2)cc1OCC(=O)Nc1nc2ccc(OC(F)(F)F)cc2s1
inactive: [1] 24.3% | [2] 25.7% | [8] 90.6%
active: [3] -51.3% | [4] 6.16% | [5] 4.06% | [7] -14.3%

CNC(=O)c1cc(Oc2cccc3nc(NC(=O)Nc4cc(C(F)(F)F)ccc4Cl)ccc23)ccn1
inactive: [1] 78.1% | [2] 85% | [3] 74.1% | [4] 112% | [5] 85% | [8] 115% | [7] 96.7%

O=C(Nc1ncccc1OCc1ccccc1)NC1CCCCCC1
inactive: [1] 71% | [2] 78.2% | [3] 89% | [4] 94.9% | [5] 79.9% | [8] 105% | [7] 88.8%

O=C1/C=C/[C@@H](O)[C@@H]2C[C@@H](O)C[C@H]2/C=C/CCC[C@@H](O)CCO1
inactive: [1] 116% | [2] 109% | [3] 87.9% | [4] 106% | [5] 95.1% | [8] 100% | [7] 77.1%

O=C(Cc1cccc(OC(F)(F)F)c1)Nc1ccc(CCCCc2nnc(NC(=O)Cc3ccccn3)s2)nn1
inactive: [1] 30.3% | [2] 48.7% | [3] 85.1% | [4] 100% | [5] 79.7% | [8] 91% | [7] 69.4%

C=CN(C(=O)N1CCN(c2cc3c(cc2F)c(=O)c(C(=O)O)cn3C2CC2)CC1)c1nc(-c2ccc(OC)cc2)cs1
active: [5] 8.52%
inactive: [1] 44.1% | [2] 14.8% | [3] 19.7% | [4] 22.2% | [6] 11.4% | [7] 21.4%

CN(C)CCCC1(c2ccc(F)cc2)OCc2cc(-c3ccc4cc[nH]c4c3)ccc21 (stereo not drawn)
inactive: [1] 75.8% | [2] 87.7% | [3] 14.7% | [4] 17.2%
active: [5] -4.23% | [6] -12.2% | [7] 0.464%

COc1ccc(C#Cc2ccc(=O)oc2-c2cc(OC)c(OC)c(OC)c2)cc1O
inactive: [1] 45.2% | [2] 44.8% | [4] 31.2% | [5] 16% | [6] 14.9% | [7] 26.8%
active: [3] 0.895%

Cc1ccc(C=C2C(=O)NC(=O)NC2=O)cc1
inactive: [1] 113% | [2] 104% | [3] 109% | [4] 109% | [5] 98.8% | [8] 112% | [7] 108%

CC1CCN(C(=O)CCCl)c2ccccc21 (stereo not drawn)
inactive: [1] 121% | [2] 96.3% | [3] 123% | [4] 91.3% | [5] 97.5% | [8] 86.1% | [7] 102%

O=C(CSc1nc(-c2ccccc2)cc(=O)[nH]1)Nc1nc(-c2ccccc2)cs1
inactive: [1] 71.8% | [2] 88% | [3] 105% | [4] 107% | [5] 76.9% | [8] 111% | [7] 95.5%

O=C(O)/C=C/C(=O)Nc1cccc(Cn2nnc3cc(Cl)c(Cl)cc32)c1
inactive: [1] 93.2% | [2] 80.1% | [3] 106% | [4] 96.3% | [5] 89% | [8] 112% | [7] 109%

C#CC#CC#CC#CC#CC#CC#CC#CCC1OC[C@H](COC(=O)O[C@@H](C(=O)O[C@H]2C[C@@]3(O)[C@@H](OC(=O)c4ccccc4)[C@@H]4[C@]5(OC(C)=O)CO[C@@H]5C[C@H](O)[C@@]4(C)C(=O)[C@H](OC(C)=O)C(=C2C)C3(C)C)[C@@H](NC(=O)c2ccccc2)c2ccccc2)O1 (stereo partly drawn)
inactive: [1] 41.3% | [2] 26.4% | [4] 27.7% | [5] 25% | [8] 10.4% | [7] 10.8%
active: [3] -48%

Cc1ccc2nc(NC(=O)CSc3nc(-c4ccccc4)c(C#N)c4nnnn34)sc2c1
inactive: [1] 100% | [2] 106% | [3] 105% | [4] 104% | [5] 95.7% | [8] 103% | [7] 102%

O=C1/C(=C/c2ccc(O)c(O)c2)COc2ccc(-c3ccccc3)cc21
active: [3] -6.77% | [4] -38.3% | [8] -23%
inactive: [1] 15.4% | [2] 31.7% | [5] 16% | [7] 19.6%

CC1=C2[C@@H](CC1)[C@]1(C)O[C@@](C3CCCCC3)(C[C@H]1OC(=O)CO)[C@H]2OC(=O)/C=C/c1ccccc1
active: [2] -1.1%
inactive: [1] 46.1% | [3] 95.9% | [4] 86.5% | [5] 57.6% | [8] 81.8% | [7] 79.6%

COc1ccc(C(=S)N2CCN(c3ccc(Cl)cc3)CC2)cc1
inactive: [1] 88.1% | [2] 95.4% | [3] 120% | [4] 106% | [5] 94% | [6] 96% | [7] 101%

CCNc1nc(O)c(/C=C2\C=Nc3ncccc32)s1
inactive: [8] 10.2%
active: [1] -9.7% | [2] -50.4% | [3] -0.802% | [4] 6.52% | [5] 3.97% | [7] 6.24%

CCOC(=O)C(Cc1ccc(OC)cc1)C(=O)OCC
active: [2] -9.62% | [7] 7.78%
inactive: [1] 20.7% | [3] 14.7% | [4] 35.1% | [5] 17.1% | [8] 55.5%

O=C(CC(=O)Nc1cccc(C(=O)O)c1)Nc1cccc(C(=O)O)c1
inactive: [1] 92.4% | [2] 98.8% | [3] 87.4% | [4] 90% | [5] 101% | [8] 102% | [7] 112%

NC(=O)c1cccc([C@@H]2O[C@H](CO)[C@@H](O)[C@H]2O)c1
inactive: [1] 85.7% | [2] 90.9% | [3] 106% | [4] 24% | [5] 61.8% | [8] 93.9% | [7] 34.7%

Cc1c(CN)cc(-c2ccc(Cl)cc2)n1-c1ccccc1
inactive: [1] 52.5% | [2] 74.9% | [3] 97.1% | [4] 89.4% | [5] 75.1% | [8] 107% | [7] 99.9%

CCN(CC)Cc1cc(Nc2ccnc3cc(Cl)ccc23)ccc1O
inactive: [1] 100% | [2] 95.5% | [3] 97.8% | [4] 88.4% | [5] 86.9% | [8] 93.2% | [7] 87.7%

Nc1[nH]n2cc(-c3ccc(F)cc3)nc2c1N=Nc1ccc(S(N)(=O)=O)cc1
inactive: [1] 77.8% | [2] 73.9% | [3] 78.4% | [4] 76.7% | [5] 87.7% | [6] 62.7% | [7] 73.1%

COc1ccc(Cn2cc3c(c2-c2ccccc2)CCc2cnoc2-3)cc1
inactive: [1] 64.7% | [2] 45.3% | [4] 18.3% | [5] 14.6% | [8] 12.5%
active: [3] 3.43% | [7] 0.62%

CCCC(CC)(C(=O)Nc1ccc2nc(C)cc(N)c2c1)C(=O)Nc1ccc2nc(C)cc(N)c2c1
inactive: [1] 106% | [2] 101% | [3] 108% | [4] 112% | [5] 102% | [8] 111% | [7] 109%

NNCCc1ccc(NC(=O)CCCc2ccc(C(=O)Nc3ccccc3N)cc2)cc1
inactive: [1] 28.7% | [2] 71% | [3] 71.1% | [4] 57.5% | [5] 57.8% | [8] 92.4% | [7] 81.5%

COC(=O)c1ccc(NC(=O)Nc2ccc(C(=O)OC)cc2)cc1
inactive: [1] 89% | [2] 99% | [3] 109% | [4] 112% | [5] 96.1% | [6] 95.3% | [7] 113%

N#Cc1c(-c2ccccc2)nc(SCc2nnc(-c3ccc(Cl)cc3)o2)[nH]c1=O
inactive: [1] 53.8% | [2] 76.3% | [3] 109% | [4] 100% | [5] 91.3% | [8] 103% | [7] 102%

CN1CCN(C(=O)[C@@]2(C)CC[C@]3(C)CC[C@]4(C)C(=CC[C@@H]5[C@@]6(C)CCC(=O)NC(C)(C)[C@@H]6CC[C@]54C)[C@@H]3C2)CC1
inactive: [1] 39.2% | [2] 45.9% | [3] 46.1% | [4] 19.7% | [5] 45% | [8] 49% | [7] 46.8%

COc1cc(OC)c(C(=O)C(CN(C)C)CN(C)C)cc1OC
active: [1] -17.6% | [4] -83.3% | [6] -65.6%
inactive: [2] 74.5% | [3] 80.9% | [5] 10.6% | [7] 111%

Cc1ccc(S(=O)(=O)N2CCC(=O)c3ccccc32)cc1
active: [3] 6.12%
inactive: [1] 78.7% | [2] 65.6% | [4] 44.7% | [5] 40.5% | [8] 83.8% | [7] 33.5%
